For 40 molecules, Potency and outcome results are on record in PubChem BioAssay (NCATS).

Records with an inconclusive call do not appear. A call without a number means that no potency is given here. Activity calls are given as the source filed them. Calls come from the whole dose curve; as a rule, active = well fitted inhibition curve with a large enough effect; inconclusive = small, poorly fitted or top-dose-only effect; inactive = flat fitted curve, though single readings scatter. Peptide text beside a SMILES is read from it.

For the assay, the system named is CRL-7250. Briefly: qHTS assay to identify novel small-molecules to repurpose for Merkel cell carcinoma treatment (AID 1296009). Note: nearly all actives have a fitted effect of over 60% in size. Particulars: MCC and control cell lines, CellTiter-Glo viability, 72 h; series mostly up to 92 µM. In a few lines: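 Cells exposed to NPC (8-point) and MIPE (11-point) compound dilutions for 72 hr at 37 degree celsius; viability read by CellTiter-Glo luminescence, normalized to no-cell and DMSO in-plate controls.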
(Quantitative high-throughput screening tests each substance at several concentrations.)
Regarding `CC(C)C(C(=O)N(C)C(C)C(N)=O)N(C)C(=O)C1CCCN1C(=O)/C=C/C=C/C(O)C(C)O` (stereo not given), the Potency result was “inactive”.

As for `COc1ccc(O[C@@H]2O[C@H](CO)[C@@H](O)[C@H](O)[C@H]2O)cc1OC`, the Potency result is “inactive”.

As to `Cc1ccc(C)c(NC(=O)CNS(=O)(=O)c2ccc3[nH]c(=O)oc3c2)c1`, the Potency entry was “inactive”.

Turning to `NC(=O)[C@H]1CCCCc2c1[nH]c1ccc(Cl)cc21`, the Potency entry is “inactive”.

Consider `NC(=O)C(O[C@@H]1O[C@H](CO[C@@H]2O[C@H](CO)[C@@H](O)[C@H](O)[C@H]2O)[C@@H](O)[C@H](O)[C@H]1O)c1ccccc1` (stereo not given in full), for which the Potency result was “inactive”.

With `CC1=C(C)C(=O)OC(C(C)C2CCC3C4C5OC5C5(O)CC(OC6OC(CO)C(OC7OC(C)C(O)C(O)C7O)C(O)C6O)CC(O)C5(C)C4CCC23C)C1` (stereo not given), the Potency entry is “inactive”.

`COC(=O)C1=CO[C@@H](O[C@@H]2O[C@H](CO)[C@@H](O)[C@H](O)[C@H]2O)[C@@H]2[C@@H](CO)[C@@H](O)C(O)[C@H]12` (stereo not given in full): the Potency entry is “inactive”.

For `C[C@]1(OC(=O)/C=C/c2ccccc2)C[C@H](O)[C@]2(O)C=CO[C@@H](O[C@@H]3O[C@H](CO)[C@@H](O)[C@H](O)[C@H]3O)C12` (stereo not given in full), the Potency result was “inactive”.

Regarding `CC1OC(OC2C(CO)OC(OCC3OC(OC(=O)C45CCC(C)(C)CC4C4=CCC6C7(C)CCC(OC8OC(C(=O)O)C(O)C(OC9OC(CO)C(O)C(O)C9O)C8O)C(C)(C)C7CCC6(C)C4(C)CC5)C(O)C(O)C3O)C(O)C2O)C(O)C(O)C1O` (stereo not given), the outcome is “inactive [at 9.27 µM]”.

As for `C=C1C(=O)OC2/C=C(\C)CC/C=C(\C(=O)O)CC/C=C(\C)CCC12` (stereo not given), the Potency result was “inactive”.

For the molecule `C=CC1(C)CC(OC(=O)/C(C)=C\COC(C)=O)C(C(=C)C(=O)O)C(O)C1C(=C)CO` (stereo not given), the Potency entry is “inactive”.

As for `C[C@@H]1O[C@@H](O[C@@H]2[C@@H](O[C@@H]3O[C@@H](C)[C@H](O[C@@H]4OC[C@H](O)[C@H](O[C@@H]5OC[C@@H](O)[C@H](O)[C@H]5O)[C@H]4O)[C@@H](O[C@@H]4OC[C@](O)(CO)[C@H]4O)[C@H]3O)[C@H](OC(=O)[C@]34CCC(C)(C)C[C@H]3C3=CCC5[C@@]6(C)C[C@H](O)[C@H](O[C@@H]7O[C@H](CO[C@@H]8OC[C@H](O)[C@H](O)[C@H]8O)[C@@H](O)[C@H](O)[C@H]7O)C(C)(C)C6CC[C@@]5(C)[C@]3(C)C[C@H]4O)OC[C@H]2O)[C@H](O)[C@H](O)[C@H]1O` (stereo not given in full), the outcome is “inactive [at 9.27 µM]”.

As for `CO[C@H]1c2cc(C(C)C)c(O)c(O)c2[C@@]23CCCC(C)(C)C2[C@@H]1OC3=O` (stereo not given in full), the Potency entry was “inactive”.

`COc1cc(C)c(C(=O)OC2C(C)OC(OC3CCC(C)C4C3C=C(C)C3/C(C)=C\CC/C(C)=C/C5(C)C=C(C(=O)O)C(C)CC56OC(=O)/C(=C(\O)C34C)C6=O)C(O)C2O)c(OC)c1` (stereo not given): the outcome was “inactive [at 9.27 µM]”.

On to `O=C1CC(c2ccc([N+](=O)[O-])cc2)=NN1c1ccccc1`, for which the Potency result is “inactive”.

`COc1cc2c(cc1O)C1(Cc3ccc4c(c3C1O)OCO4)[N+](C)([O-])CC2` (stereo not given): the Potency entry was “inactive”.

`OCC1OC(Oc2cc(O)cc(/C=C/c3ccc(OC4OC(CO)C(O)C(O)C4O)cc3O)c2)C(O)C(O)C1O` (stereo not given): the Potency result was “inactive”.

Consider `O=C(O)CCc1cc2ccoc2cc1O[C@@H]1O[C@H](CO)[C@@H](O)[C@H](O)[C@H]1O`, for which the Potency result was “inactive”.

As for `C=C[C@]1(C)C=C2CCC3C(C)(CCC[C@@]3(C)C(=O)O)C2CC1` (stereo not given in full), the Potency result was “inactive”.

For `COc1cc(CCCO)ccc1O[C@@H]1O[C@H](CO)[C@@H](O)[C@H](O)[C@H]1O`, the Potency result was “inactive”.

Take `CCOC(=O)[C@H](CCc1ccccc1)N[C@@H](C)C(=O)N1C2CCCCC2C[C@H]1C(=O)O` (stereo not given in full): the Potency result was “inactive”.

As to `CC1CCC23COC(=O)C2=CC(O)CC3C1(C)CCC1=CC(=O)OC1O` (stereo not given), the Potency entry was “inactive”.

Regarding `CSCC1OC(n2cnc3c(N)ncnc32)C(O)C1O` (stereo not given), the Potency result was “inactive”.

Take `COc1ccc(CCC(=O)O)c(O[C@@H]2O[C@H](CO)[C@@H](O)[C@H](O)[C@H]2O)c1`: the Potency entry was “inactive”.

In the case of `COC(O)(CC(C)C)C1Oc2cc(C)[nH]c(=O)c2O1` (stereo not given), the Potency entry is “inactive”.

Regarding `C[C@H](C(=O)NC1CCCC1)N(C(=O)Cn1nnc(-c2ccc3c(c2)OCO3)n1)C1CCCCC1`, the Potency result was “inactive”.

With `C=CC1(C)CC2CCC3C(C)(C(=O)O)CCCC3(C)C2=CC1=O` (stereo not given), the Potency result is “inactive”.

On to `COc1cc(C2Oc3c(OC)cc(CCCO)cc3C2CO)ccc1O` (stereo not given), for which the Potency entry was “inactive”.

On to `COC(=O)C1=COC(OC2OC(CO)C(O)C(O)C2O)C2C(C)CC(=O)C12O` (stereo not given), for which the Potency result was “inactive”.

Take `CO[C@@]12CC3[C@@H]([C@@H](O)[C@@H](OC(C)=O)C4[C@](C)(COC(C)=O)CCC[C@]34C)[C@@H](C)C1=CC(=O)O2` (stereo not given in full): the Potency result was “inactive”.

Take `CC(=O)N[C@@H](Cc1c[nH]c2ccccc12)C(=O)N[C@@H](CCC(=O)O)C(=O)N[C@@H](Cc1cnc[nH]1)C(=O)N[C@@H](CC(=O)O)C(=O)Nc1ccc2c(C(F)(F)F)cc(=O)oc2c1` (HELM PEPTIDE1{[ac].W.E.H.D.[O=c1cc(C(F)(F)F)c2ccc(N[*:1])cc2o1]}$$$$V2.0): the Potency result was “inactive”.

With `O=c1c2ccccc2nc2n1CCC2O` (stereo not given), the Potency entry was “inactive”.

With `CC1CCC2(C(=O)OC3OC(CO)C(O)C(O)C3O)CCC3(C)C(=CCC4C5(C)CCC(O)C(C)(CO)C5CCC43C)C2C1(C)O` (stereo not given), the Potency entry was “inactive”.

In the case of `COc1cc(/C=C/C(=O)O[C@H]2[C@H](O)[C@@H](CO)O[C@@]2(CO)O[C@H]2O[C@H](COC(=O)c3ccc(O)cc3)[C@@H](O)[C@H](O)[C@H]2O)cc(OC)c1OC`, the Potency result was “inactive”.

In the case of `C[C@@H]1CCC2C(C)(C)[C@H](O)CC[C@]2(C)[C@@]12Cc1c(O)cc3c(c1O2)CN([C@@H](CCC(=O)O)C(=O)O)C3=O` (stereo not given in full), the Potency result is “inactive”.

Turning to `C[C@@H]1O[C@@H](O[C@H]2[C@H](O)[C@@H](C(=O)O)O[C@@H](O[C@H]3CC[C@@]4(C)C(CC[C@]5(C)C4CC=C4C6CC(C)(C)CC[C@]6(C(=O)O)CC[C@]45C)C3(C)C)[C@@H]2O[C@@H]2O[C@H](CO)[C@@H](O)[C@H](O)[C@H]2O)[C@H](O)[C@H](O)[C@H]1O` (stereo not given in full), the outcome is “inactive [at 9.27 µM]”.

For `C/C=C(\C)C(=O)O[C@H]1[C@@H](O[C@]2(COC(=O)CC(C)C)O[C@H](COC(=O)C(C)C)[C@@H](OC(C)=O)[C@@H]2O)O[C@H](COC(C)=O)[C@@H](O)[C@@H]1O`, the Potency entry is “inactive”.

For the molecule `O=C(O)Cn1nnc(-c2ccc(CN(CCCCOc3ccc(CN4CCCC4)cc3)CCc3ccccc3)cc2)n1`, the Potency entry was “inactive”.

Regarding `O=C(/C=C/N1C[C@@H]2C[C@@H]1CN2c1ccccn1)c1ccccc1O`, the Potency entry was “inactive”.

Turning to `C[C@H](/C=C/[C@@]1(O)[C@H](C)CC(=O)CC1(C)C)O[C@@H]1O[C@H](CO[C@@H]2OC[C@@H](O)[C@H](O)[C@H]2O)[C@@H](O)[C@H](O)[C@H]1O`, the Potency entry is “inactive”.
